Values joined by “and” are separate entries in the source; they are usually repeats but may differ in a detail not shown here. Equal entries are not always repeated.

In this experiment the test system is HL-1. Description: cardiomyocyte survival under oxidative or metabolic stress – cell-based, panel, H9c2 and HL-1, ATP luminescence, set 2, SAR follow-up (AID 651871).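 Also: cells exposed to stressor for 2 h before ATP readout; reference of the scale not given here.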 Particulars: H9c2/HL-1 cardiomyocytes, H2O2 oxidative stress; with H2O2, run 4, at 79 µM (top of the series).
As for `COc1ccc2nc(-c3cc(OC)c(OC)c(OC)c3)cc(C(=O)NCC(=O)Nc3ccc(C(C)=O)cc3)c2c1`, the activity (protection/inhibition) was 37.2% and 50%.

As for `COc1cc(-c2cc(C(=O)Nc3cccc(C(=O)NCc4ccccc4)c3)c3ccccc3n2)cc(OC)c1OC`, the activity (protection/inhibition) came to 17.9%.

On to `CCOC(=O)c1cccc(NC(=O)CNC(=O)c2cc(-c3cc(OC)c(OC)c(OC)c3)nc3ccccc23)c1`, for which the activity (protection/inhibition) was 25.9%.

For `COc1ccc2c(c1OC)C(=O)N1c3ccccc3C(=O)N(Cc3cccc(Cl)c3Cl)C21` (centres undefined), the activity (protection/inhibition) was 8.81% and -13.3% and 3.82%.

Values taken from PubChem BioAssay AID651871 (Sanford-Burnham Center for Chemical Genomics, 2012).
